Assay results published in the supplement of paper PMC8975748.
Counter-ions that a name gives are not always drawn. ± gives the standard deviation of the averaged measurements.

Experiments:
[1] = tested on: Saccharomyces cerevisiae BY4741 SeMeCo community; test: z-score of prototroph abundance vs DMSO median; higher = larger share of this subpopulation than in DMSO controls; settings: 10 µM; 24 h; SM minimal medium; subpopulation (auxotrophy): Prototroph
Summary of the method: (§1)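 A Saccharomyces cerevisiae BY4741 community carried four plasmids, each restoring one auxotrophy and encoding a distinct fluorescent protein. It was pre-grown overnight to OD600 1.0, diluted to 0.3, and 70 µl was added to 384-well plates acoustically predosed with library drugs (10 µM final), then grown 24 h in minimal SM medium. Cells were paraformaldehyde-fixed and imaged by automated confocal microscopy, with single-auxotroph fluorescent strains setting thresholds and autofluorescence correction. Each subpopulation's abundance was scored as a z-score against the vehicle-well median.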

[2] = tested on: Saccharomyces cerevisiae BY4741 SeMeCo community; test: z-score of subpopulation abundance vs DMSO median, subpopulation auxotrophic for M; higher = larger share of this subpopulation than in DMSO controls; settings: 10 µM; 24 h; SM minimal medium; subpopulation (auxotrophy): M
Summary of the method: as §1

[3] = tested on: Saccharomyces cerevisiae BY4741 SeMeCo community; test: z-score of subpopulation abundance vs DMSO median, subpopulation auxotrophic for L; higher = larger share of this subpopulation than in DMSO controls; settings: 10 µM; 24 h; SM minimal medium; subpopulation (auxotrophy): L
Summary of the method: as §1

[4] = tested on: Saccharomyces cerevisiae BY4741 SeMeCo community; test: z-score of subpopulation abundance vs DMSO median, subpopulation auxotrophic for U; higher = larger share of this subpopulation than in DMSO controls; settings: 10 µM; 24 h; SM minimal medium; subpopulation (auxotrophy): U
Summary of the method: as §1

[5] = tested on: Saccharomyces cerevisiae BY4741 SeMeCo community; test: z-score of subpopulation abundance vs DMSO median, subpopulation auxotrophic for H; higher = larger share of this subpopulation than in DMSO controls; settings: 10 µM; 24 h; SM minimal medium; subpopulation (auxotrophy): H
Summary of the method: as §1

[6] = tested on: Saccharomyces cerevisiae BY4741 SeMeCo community; test: z-score of subpopulation abundance vs DMSO median, subpopulation auxotrophic for LU; higher = larger share of this subpopulation than in DMSO controls; settings: 10 µM; 24 h; SM minimal medium; subpopulation (auxotrophy): LU
Summary of the method: as §1

[7] = tested on: Saccharomyces cerevisiae BY4741 SeMeCo community; test: z-score of subpopulation abundance vs DMSO median, subpopulation auxotrophic for LM; higher = larger share of this subpopulation than in DMSO controls; settings: 10 µM; 24 h; SM minimal medium; subpopulation (auxotrophy): LM
Summary of the method: as §1

[8] = tested on: Saccharomyces cerevisiae BY4741 SeMeCo community; test: z-score of subpopulation abundance vs DMSO median, subpopulation auxotrophic for UM; higher = larger share of this subpopulation than in DMSO controls; settings: 10 µM; 24 h; SM minimal medium; subpopulation (auxotrophy): UM
Summary of the method: as §1

[9] = tested on: Saccharomyces cerevisiae BY4741 SeMeCo community; test: z-score of subpopulation abundance vs DMSO median, subpopulation auxotrophic for HL; higher = larger share of this subpopulation than in DMSO controls; settings: 10 µM; 24 h; SM minimal medium; subpopulation (auxotrophy): HL
Summary of the method: as §1

[10] = tested on: Saccharomyces cerevisiae BY4741 SeMeCo community; test: z-score of subpopulation abundance vs DMSO median, subpopulation auxotrophic for HLU; higher = larger share of this subpopulation than in DMSO controls; settings: 10 µM; 24 h; SM minimal medium; subpopulation (auxotrophy): HLU
Summary of the method: as §1

[11] = tested on: Saccharomyces cerevisiae BY4741 SeMeCo community; test: z-score of subpopulation abundance vs DMSO median, subpopulation auxotrophic for HLM; higher = larger share of this subpopulation than in DMSO controls; settings: 10 µM; 24 h; SM minimal medium; subpopulation (auxotrophy): HLM
Summary of the method: as §1

[12] = tested on: Saccharomyces cerevisiae BY4741 SeMeCo community; test: z-score of subpopulation abundance vs DMSO median, subpopulation auxotrophic for HUM; higher = larger share of this subpopulation than in DMSO controls; settings: 10 µM; 24 h; SM minimal medium; subpopulation (auxotrophy): HUM
Summary of the method: as §1

[13] = tested on: Saccharomyces cerevisiae BY4741 SeMeCo community; test: z-score of subpopulation abundance vs DMSO median, subpopulation auxotrophic for LUM; higher = larger share of this subpopulation than in DMSO controls; settings: 10 µM; 24 h; SM minimal medium; subpopulation (auxotrophy): LUM
Summary of the method: as §1

[14] = tested on: Saccharomyces cerevisiae BY4741 SeMeCo community; test: z-score of subpopulation abundance vs DMSO median, subpopulation auxotrophic for HLUM; higher = larger share of this subpopulation than in DMSO controls; settings: 10 µM; 24 h; SM minimal medium; subpopulation (auxotrophy): HLUM
Summary of the method: as §1

[15] = tested on: Saccharomyces cerevisiae BY4741 SeMeCo community; test: mean cell size (pixel area) (pixels); higher = larger cells; settings: 10 µM; 24 h; SM minimal medium
Summary of the method: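 A four-plasmid fluorescent Saccharomyces cerevisiae BY4741 community was tested; each plasmid complements one auxotrophy and carries a fluorescent marker. An overnight preculture at OD600 = 1.0 was diluted to OD600 = 0.3, and 70 µl was added to 384-well plates acoustically predosed with drug (final 10 µM) in SM medium for 24 h. Cells were fixed with paraformaldehyde and imaged by automated confocal microscopy, with analysis in Harmony. Mean cell pixel area per well is averaged over 3 replicates. Same SeMeCo high-content imaging drug screen: Selleck FDA-approved drugs at 10 µM, 24 h in SM medium, 384-well plates, 3 replicates.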

[16] = tested on: Saccharomyces cerevisiae BY4741 SeMeCo community; test: z-score of subpopulation abundance vs DMSO median, subpopulation auxotrophic for HM; higher = larger share of this subpopulation than in DMSO controls; settings: 10 µM; 24 h; SM minimal medium; subpopulation (auxotrophy): HM
Summary of the method: as §1

[17] = tested on: Saccharomyces cerevisiae BY4741 SeMeCo community; test: z-score of subpopulation abundance vs DMSO median, subpopulation auxotrophic for HU; higher = larger share of this subpopulation than in DMSO controls; settings: 10 µM; 24 h; SM minimal medium; subpopulation (auxotrophy): HU
Summary of the method: as §1

Row | SMILES | z-score of prototroph abundance [1] | z-score of subpopulation abundance [2] | z-score of subpopulation abundance [3] | z-score of subpopulation abundance [4] | z-score of subpopulation abundance [5] | z-score of subpopulation abundance [6] | z-score of subpopulation abundance [7] | z-score of subpopulation abundance [8] | z-score of subpopulation abundance [9] | z-score of subpopulation abundance [10] | z-score of subpopulation abundance [11] | z-score of subpopulation abundance [12] | z-score of subpopulation abundance [13] | z-score of subpopulation abundance [14] | mean cell size [15] | z-score of subpopulation abundance [16] | z-score of subpopulation abundance [17]
1 | CO/N=C(\C(=O)N[C@@H]1C(=O)N2C(C(=O)OCOC(=O)C(C)(C)C)=C(/C=C\c3scnc3C)CS[C@H]12)c1csc(N)n1 [Cefditoren Pivoxil] | -0.6 | 0.2 | 1.38 | -0.88 | 0.56 | 0.07 | 1.47 | -0.06 | 1.56 | 0.74 | 0.31 | 0.78 | 1.12 | 0.48 | – | – | –
2 | CCCCCCCCN=c1ccn(CCCCCCCCCCn2ccc(=NCCCCCCCC)cc2)cc1 [Octenidine Dihydrochloride] | – | -8.04 | 3.6 | 2.6 | 13.2 | 14.2 | 0.87 | 13.5 | – | 5.94 | 27.7 | – | 13.8 | 58.5 | 9.029 ± 0.063 | 6.33 | 23.6
3 | CCCSc1ccc2[nH]c(NC(=O)OC)nc2c1 [Albendazole] | -0.36 | 0.54 | -0.04 | 0.62 | -0.51 | 0.31 | 0.33 | 0.26 | -0.39 | 0.38 | 0.74 | – | -0.08 | 0.29 | 12.59 ± 0.075 | 0.37 | -0.61
4 | NC12CC3CC(CC(C3)C1)C2 [Amantadine HCl] | 0.23 | 0.52 | -0.67 | 0.19 | -0.11 | -0.18 | – | -0.27 | -0.19 | -0.31 | -0.47 | -0.08 | -0.72 | -0.01 | – | -0.31 | -0.11
5 | COc1ccc2cc([C@H](C)C(=O)O)ccc2c1 [Naproxen] | 2.14 | -1.11 | -0.03 | -1.21 | 0.45 | -1.6 | -0.86 | -2.93 | 0.23 | -0.86 | 1.33 | -1.97 | -0.97 | -0.08 | – | – | -1.2
6 | CC(C)COc1ccc(CNC(=O)N(Cc2ccc(F)cc2)C2CCN(C)CC2)cc1 [Pimavanserin] | – | 1.1 | -1.18 | 0.22 | -0.39 | 0.32 | -0.48 | -0.58 | 0.41 | -0.54 | 0.27 | -0.82 | -0.56 | -0.3 | – | -0.22 | –
7 | CCCC1CC(C(=O)NC(C(C)Cl)C2OC(SC)C(O)C(O)C2O)N(C)C1 (stereo unspecified) [Clindamycin alcoholate] | -0.45 | 0.25 | 1.51 | -0.8 | 0.65 | -0.02 | 1.04 | – | 1.2 | -0.02 | 0.08 | – | 0.51 | -0.12 | 12.1 ± 0.19 | 0.91 | -0.93
8 | CN(Cc1ccc(C(C)(C)C)cc1)Cc1cccc2ccccc12 [Butenafine HCl] | 1.36 | 0.23 | -0.23 | -1.08 | -0.76 | -1.41 | – | -1.21 | -0.63 | -0.68 | -0.42 | -1.45 | -0.75 | 0.01 | – | -1.43 | -0.86
9 | O=C1Cc2cc(CCN3CCN(c4nsc5ccccc45)CC3)c(Cl)cc2N1 [Ziprasidone HCl] | -0.07 | 0 | 1.56 | -0.99 | 0.97 | -0.33 | 1.54 | -0.51 | 1.22 | 0.15 | 1.1 | 0.81 | 0.56 | – | – | 0.58 | -0.4
10 | CC(=O)C1C(=O)C=C(C)OC1=O (stereo unspecified) [Sodium dehydroacetate] | – | 0.37 | 1.59 | 1.63 | -1.35 | 2.06 | 0.56 | 0.54 | 0.4 | 1.27 | 0.13 | -0.21 | 1.14 | – | – | 0.2 | 0.24
11 | CC(=O)OC1CC2(C)C(CC(O)C3C4(C)CCC(O)C(C)C4CCC32C)C1=C(CCC=C(C)C)C(=O)O (stereo unspecified) [Fusidine] | -1.01 | 0.14 | 2.4 | -1.39 | 2.59 | 1.02 | 2.09 | -0.42 | – | 1.57 | 1.22 | 0.82 | 1.09 | 0.71 | – | – | 0.13
12 | CC(C)n1c(/C=C/C(O)CC(O)CC(=O)O)c(-c2ccc(F)cc2)c2ccccc21 (stereo unspecified) [Fluvastatin Sodium] | – | 6.6 | -1.3 | 0.84 | 6.45 | 1.08 | -0.26 | 8.31 | 7.24 | 4.2 | 21.3 | – | 4.75 | 14 | 12.1 ± 0.16 | 17.4 | 7.53
13 | O=C(O)Cc1ccccc1Nc1c(Cl)cccc1Cl [Diclofenac acid] | 1.03 | 0.23 | 0.08 | -0.61 | -1.45 | -0.18 | – | -0.58 | -0.51 | 0.15 | 0 | -1.34 | -0.28 | -0.07 | – | 0.14 | -1.1
14 | Cc1ccnc(NS(=O)(=O)c2ccc(N)cc2)n1 [Sulfamerazine] | -1.15 | 1.32 | 1.54 | -0.62 | 0.49 | 0.43 | 0.88 | 0.45 | 0.86 | 0.89 | 0.7 | 0.76 | 0.98 | 0.45 | – | 2 | –
15 | Cc1ccc(O)c([C@H](CCN(C(C)C)C(C)C)c2ccccc2)c1 [Tolterodine tartrate] | – | 0.22 | 0.31 | -0.01 | -0.19 | -0.23 | 1.32 | 1.04 | -0.22 | 0.29 | -0.01 | – | 1.3 | -0.2 | 12.36 ± 0.069 | 0.62 | 0.88
